Experimental data published in PubChem BioAssay AID1159580 (chemical genetic matrix, 2015).
About 2,000 (36%) of roughly 5,500 compounds were called active. Inconclusive results (about 18%) are left out. Cut-off read from the data, not from the text of the source: active = normalized growth mostly below about 0.91 (no sharp cut-off); inconclusive = no clear call, values can overlap the other calls; inactive = mostly above about 0.92. Some of the results follow.

Test: chemical genetic growth profiling, strain panel (AID 1159580);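 note: tested at 20 µM; growth read once vehicle control cultures reached saturation at 30 °C; 1 = growth at the plate median or of vehicle wells; lower values mean less growth of the strain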
Conditions: growth OD

Measured: normalized growth

OC(CCN1CCCC1)(c1ccccc1)C1CCCCC1 (centres undefined)
inactive: S. cerevisiae deletion strains, locus YJR043C, strain POL32, active compounds read low 1.01 | S. cerevisiae deletion strains, locus YJR066W, strain TOR1, active compounds read low 0.973 | S. cerevisiae deletion strains, locus YKL009W, strain mrt4, active compounds read low 0.977 | S. cerevisiae deletion strains, locus YKL068W, active compounds read low 0.985 | S. cerevisiae deletion strains, locus YKL085W, strain MDH1 (second series), active compounds read low 0.977 | S. cerevisiae deletion strains, locus YKL085W, strain MDH1, active compounds read low 0.977 | S. cerevisiae deletion strains, locus YKL160W, strain elf1, active compounds read low 0.975 | S. cerevisiae deletion strains, locus YKL190W, strain CNB1, active compounds read low 0.996 | S. cerevisiae deletion strains, locus YKR001C, strain vps1, active compounds read low 0.985 | S. cerevisiae deletion strains, locus YKR026C, strain gcn3, active compounds read low 0.986 | S. cerevisiae deletion strains, locus YKR091W, strain srl3, active compounds read low 0.992 | S. cerevisiae deletion strains, locus YLL001W, strain dnm1, active compounds read low 0.956 | S. cerevisiae deletion strains, locus YLL026W, active compounds read low 0.974 | S. cerevisiae deletion strains, locus YLL041C, strain sdh2, active compounds read low 0.988 | S. cerevisiae deletion strains, locus YLR027C, strain aat2, active compounds read low 0.969 | S. cerevisiae deletion strains, locus YLR039C, strain RIC1, active compounds read low 1.05 | S. cerevisiae deletion strains, locus YLR058C, strain SHM2, active compounds read low 0.994 | S. cerevisiae deletion strains, locus YLR102C, strain apc9, active compounds read low 0.972 | S. cerevisiae deletion strains, locus YLR113W, strain HOG1, active compounds read low 1 | S. cerevisiae deletion strains, locus YLR221C, strain rsa3, active compounds read low 0.995 | S. cerevisiae deletion strains, locus YLR258W, strain gsy2, active compounds read low 1 | S. cerevisiae deletion strains, locus YLR262C, strain YPT6 (second series), active compounds read low 0.998 | S. cerevisiae deletion strains, locus YLR262C, strain YPT6, active compounds read low 1.07 | S. cerevisiae deletion strains, locus YLR268W, strain sec22, active compounds read low 0.946 | S. cerevisiae deletion strains, locus YLR320W, strain mms22, active compounds read low 0.968 | S. cerevisiae deletion strains, locus YLR330W, strain CHS5, active compounds read low 0.992 | S. cerevisiae deletion strains, locus YLR342W, strain FKS1 (second series), active compounds read low 0.992 | S. cerevisiae deletion strains, locus YLR342W, strain FKS1, active compounds read low 0.963 | S. cerevisiae deletion strains, locus YLR357W, strain rsc2, active compounds read low 0.973 | S. cerevisiae deletion strains, locus YLR370C, strain arc18, active compounds read low 0.972 | S. cerevisiae deletion strains, locus YLR371W, strain rom2, active compounds read low 0.958 | S. cerevisiae deletion strains, locus YLR384C, strain iki3, active compounds read low 0.969 | S. cerevisiae deletion strains, locus YLR418C, strain cdc73, active compounds read low 0.957 | S. cerevisiae deletion strains, locus YML016C, strain PPZ1, active compounds read low 0.991 | S. cerevisiae deletion strains, locus YML032C, strain rad52, active compounds read low 0.97 | S. cerevisiae deletion strains, locus YML120C, strain ndi1, active compounds read low 0.972 | S. cerevisiae deletion strains, locus YML124C, strain tub3, active compounds read low 0.983 | S. cerevisiae deletion strains, locus YMR058W, strain fet3, active compounds read low 0.981 | S. cerevisiae deletion strains, locus YMR078C, strain ctf18, active compounds read low 0.966 | S. cerevisiae deletion strains, locus YMR125W, strain sto1, active compounds read low 1 | S. cerevisiae deletion strains, locus YMR129W, active compounds read low 0.99 | S. cerevisiae deletion strains, locus YMR205C, strain PFK2, active compounds read low 0.985 | S. cerevisiae deletion strains, locus YMR223W, strain ubp8, active compounds read low 0.999 | S. cerevisiae deletion strains, locus YMR231W, strain pep5, active compounds read low 1 | S. cerevisiae deletion strains, locus YMR263W, strain SAP30, active compounds read low 1 | S. cerevisiae deletion strains, locus YMR307W, strain GAS1, active compounds read low 0.991 | S. cerevisiae deletion strains, locus YNL067W, strain RPL9B, active compounds read low 0.998 | S. cerevisiae deletion strains, locus YNL071W, strain lat1, active compounds read low 1.01 | S. cerevisiae deletion strains, locus YNL128W, strain TEP1, active compounds read low 0.982 | S. cerevisiae deletion strains, locus YNL183C, strain NPR1, active compounds read low 0.989 | S. cerevisiae deletion strains, locus YNL209W, strain ssb2, active compounds read low 0.993 | S. cerevisiae deletion strains, locus YNL233W, strain BNI4, active compounds read low 1.01 | S. cerevisiae deletion strains, locus YNL248C, strain rpa49, active compounds read low 1.01 | S. cerevisiae deletion strains, locus YNL250W, strain rad50, active compounds read low 0.967 | S. cerevisiae deletion strains, locus YNL271C, strain bni1, active compounds read low 0.987 | S. cerevisiae deletion strains, locus YNL298W, strain CLA4, active compounds read low 0.97 | S. cerevisiae deletion strains, locus YNL307C, strain MCK1, active compounds read low 0.976 | S. cerevisiae deletion strains, locus YNL322C, strain KRE1 (second series), active compounds read low 0.981 | S. cerevisiae deletion strains, locus YNR049C, strain mso1, active compounds read low 0.998 | S. cerevisiae deletion strains, locus YNR052C, strain pop2, active compounds read low 0.98 | S. cerevisiae deletion strains, locus YOL006C, strain TOP1, active compounds read low 1.02 | S. cerevisiae deletion strains, locus YOL012C, strain htz1 0.758 | S. cerevisiae deletion strains, locus YOL147C, strain pex11, active compounds read low 0.975 | S. cerevisiae deletion strains, locus YOR001W, strain rrp6, active compounds read low 0.965 | S. cerevisiae deletion strains, locus YOR061W, strain CKA2, active compounds read low 0.987 | S. cerevisiae deletion strains, locus YOR069W, strain VPS5, active compounds read low 0.989 | S. cerevisiae deletion strains, locus YOR070C, strain gyp1, active compounds read low 1 | S. cerevisiae deletion strains, locus YOR080W, strain dia2, active compounds read low 0.983 | S. cerevisiae deletion strains, locus YOR083W, strain WHI5, active compounds read low 0.956 | S. cerevisiae deletion strains, locus YOR106W, strain vam3, active compounds read low 0.979 | S. cerevisiae deletion strains, locus YOR136W, strain idh2, active compounds read low 0.982 | S. cerevisiae deletion strains, locus YOR144C, strain elg1, active compounds read low 0.979 | S. cerevisiae deletion strains, locus YOR184W, strain ser1, active compounds read low 0.985 | S. cerevisiae deletion strains, locus YOR231W, strain MKK1, active compounds read low 0.963 | S. cerevisiae deletion strains, locus YOR265W, strain rbl2, active compounds read low 0.988 | S. cerevisiae deletion strains, locus YOR270C, strain vph1, active compounds read low 0.965 | S. cerevisiae deletion strains, locus YOR290C, strain snf2, active compounds read low 1.01 | S. cerevisiae deletion strains, locus YOR316C, strain cot1, active compounds read low 0.97 | S. cerevisiae deletion strains, locus YPL051W, strain arl3, active compounds read low 0.987 | S. cerevisiae deletion strains, locus YPL078C, strain atp4, active compounds read low 0.945 | S. cerevisiae deletion strains, locus YPL106C, strain sse1, active compounds read low 1 | S. cerevisiae deletion strains, locus YPL240C, strain hsp82, active compounds read low 0.978 | S. cerevisiae deletion strains, locus YPL256C, strain CLN2, active compounds read low 1.02 | S. cerevisiae deletion strains, locus YPR119W, strain clb2, active compounds read low 0.981 | S. cerevisiae deletion strains, locus YPR141C, strain kar3, active compounds read low 0.978 | S. cerevisiae deletion strains, locus YPR163C, strain tif3, active compounds read low 0.974 | S. cerevisiae deletion strains, locus YPR167C, strain met16, active compounds read low 0.978 | S. cerevisiae deletion strains, strain wtn01, active compounds read low 0.964 | S. cerevisiae strains, strain wild type, active compounds read low 0.996
